We go through eight molecules from PMC5540273 (PLoS ONE, 2017).

Test systems include FGFR1; FGFR2; FGFR3; FGFR4; FGR; FLT1; FLT3-autoinhibited; FLT3; FLT4; FRK; FYN; GAK; GRK1; GRK4; GRK7; GSK3A; GSK3B.
What all share (conditions): concentration: 1 μM,replicates: in singlicate; n = 1
The test system of a further assay is T1, GCN2(Kin.Dom.2,S808G).
T1 construct: gene EIF2AK4

A further assay relates to T2, GRK2.
T2 construct: gene ADRBK1

The test system of another assay is T3, GRK3.
T3 construct: gene ADRBK2
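Also: KINOMEscan kinase panel screen.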

Take `NC(=O)c1cc(-c2ccccc2)cc2c(C3CCNCC3)c[nH]c12` [GSK301362]: the “%Inh” value in the assay on FGFR1 turned out to be 32%; with FGFR2, 19%; with FGFR3, 3%; in the assay with FGFR4 it was 9%; with FGR it was 14%; with FLT1, 37%. Also, the “%Inh” value in the assay on FLT3-autoinhibited was determined as 25%; in the assay with FLT3 it was 47%; in the assay on FLT4, 12%; in the assay on FRK, 2%; in the assay with FYN it was 21%; with GAK, 15%. Moreover, the “%Inh” value with GCN2(Kin.Dom.2,S808G) worked out at 38%; with GRK1, 0%; in the assay on GRK2, 0%; in the assay on GRK3, 0%; in the assay on GRK4, 2%; in the assay with GRK7, 0%. Further, the “%Inh” value in the assay on GSK3A is given as 0%; in the assay on GSK3B it was 14%.
For the molecule `C=CC(=O)Nc1cc2c(Nc3ccc(F)c(Cl)c3)ncnc2cc1OCCCN1CCOCC1` [GW781483], the “%Inh” value stood at 0% in the assay on FGFR1; 0% in the assay on FGFR2; 0% in the assay with FGFR3; 0% in the assay on FGFR4; 14% with FGR; 15% in the assay with FLT1. Also, the “%Inh” value in the assay on FLT3-autoinhibited is listed as 2%; in the assay on FLT3 it was 27%; in the assay with FLT4 it was 0%; with FRK, 30%; in the assay on FYN it was 0%; in the assay on GAK it was 66%. The “%Inh” value came to 0% in the assay with GRK1; 19% in the assay on GRK2; 3% in the assay with GRK3; 39% in the assay with GRK4; 0% in the assay with GRK7; 0% in the assay with GSK3A. In the assay on GSK3B, the “%Inh” value was 0%.
For the molecule `Cc1cc(C(=O)Nc2ccc(Oc3ccc4nc(NC(=O)C5CC5)cn4n3)cc2)nn1-c1ccccc1`, the “%Inh” value in the assay with FGFR1 came to 21%; with FGFR2, 28%; with FGFR3, 7%; with FGFR4 it was 13%; in the assay on FGR it was 59%; in the assay on FLT1, 88%. Moreover, the “%Inh” value in the assay on FLT3-autoinhibited is 18%; with FLT3, 97.5%; in the assay on FLT4 it was 94%; in the assay with FRK, 0%; with FYN, 13%; in the assay with GAK, 6%. Besides, the “%Inh” value in the assay on GCN2(Kin.Dom.2,S808G) came out at 0%; with GRK1 it was 0%; with GRK2, 0%; in the assay with GRK3 it was 0%; in the assay on GRK4, 6%; in the assay with GRK7, 0%. Moreover, the “%Inh” value with GSK3A and in the assay with GSK3B was 0% each time.
As to `CCN(CC)CCCCNc1ncc2cc(-c3c(Cl)cccc3Cl)c(NC(=O)NC(C)(C)C)nc2n1`, the “%Inh” value came out at 98.6% in the assay with FGFR1; 96.4% in the assay on FGFR2; 95.5% in the assay with FGFR3; 28% in the assay with FGFR4; 90.3% in the assay with FGR; 99% in the assay with FLT1. Further, the “%Inh” value with FLT3-autoinhibited amounted to 24%; in the assay with FLT3, 98.1%; in the assay on FLT4, 83%; in the assay on FRK it was 96.2%; in the assay with FYN, 87%; with GAK it was 42%. Besides, the “%Inh” value in the assay on GCN2(Kin.Dom.2,S808G) turned out to be 53%; in the assay with GRK1 it was 12%; in the assay on GRK2 it was 22%; with GRK3, 28%; in the assay with GRK4 it was 7%; in the assay with GRK7, 0%. The “%Inh” value in the assay on GSK3A came to 0%; with GSK3B it was 26%.
Consider `Cl.Cl.NC[C@H](Cc1ccc(C(F)(F)F)cc1)NC(=O)c1cc(Br)c(-c2ccnc3[nH]ccc23)s1` [GSK1487252], for which the “%Inh” value in the assay on FGFR1 is 14%; with FGFR2, 17%; in the assay on FGFR3, 24%; in the assay on FGFR4, 57%; with FGR it was 31%; in the assay with FLT1 it was 62%. Also, the “%Inh” value is listed as 23% with FLT3-autoinhibited; 63% in the assay on FLT3; 54% with FLT4; 15% with FRK; 15% in the assay with FYN; 0% in the assay on GAK. For the same molecule, the “%Inh” value with GCN2(Kin.Dom.2,S808G) was 4%; in the assay on GRK1 it was 93.7%; in the assay with GRK2 it was 35%; with GRK3 it was 75%; in the assay on GRK4 it was 8%; in the assay with GRK7, 95.3%. In addition, the “%Inh” value with GSK3A came out at 0%; with GSK3B it was 18%.
With `CC(C)Nc1cc(-c2ccc3c(N)n[nH]c3c2)nc(N)n1` [GSK2221681], the “%Inh” value came to 20% with FGFR1; 0% with FGFR2; 5% in the assay on FGFR3; 5% in the assay on FGFR4; 3% with FGR; 18% with FLT1. Also, the “%Inh” value in the assay with FLT3-autoinhibited was determined as 0%; with FLT3 it was 0%; with FLT4 it was 14%; in the assay on FRK, 3%; in the assay on FYN it was 33%; with GAK, 0%. Also, the “%Inh” value was determined as 0% in the assay on GCN2(Kin.Dom.2,S808G); 0% in the assay on GRK1; 0% in the assay on GRK2; 0% in the assay with GRK3; 34% with GRK4; 0% with GRK7. The “%Inh” value in the assay with GSK3A stood at 0%; in the assay on GSK3B, 4%.
For the molecule `COc1ccc(C[C@@H](CN)NC(=O)c2cc(Br)c(-c3ccnc4[nH]ccc34)s2)cc1.Cl.Cl` [GSK1389063], the “%Inh” value with FGFR1 stood at 95.8%; in the assay on FGFR2, 83%; in the assay on FGFR3, 69%; with FGFR4, 93.2%; with FGR, 53%; in the assay with FLT1, 82%. In addition, the “%Inh” value with FLT3-autoinhibited amounted to 42%; in the assay with FLT3, 98%; in the assay on FLT4, 73%; in the assay on FRK, 29%; in the assay on FYN, 0%; in the assay on GAK, 56%. For the same molecule, the “%Inh” value is given as 40% in the assay with GCN2(Kin.Dom.2,S808G); 99.8% in the assay with GRK1; 67% with GRK2; 96% in the assay with GRK3; 39% with GRK4; 98.8% in the assay on GRK7. The “%Inh” value in the assay with GSK3A came to 0%; in the assay with GSK3B, 8%.
As for `C[C@@H](Oc1cc(-c2cnn(C3CCNCC3)c2)cnc1N)c1c(Cl)ccc(F)c1Cl`, the “%Inh” value in the assay with FGFR1 is given as 22%; in the assay with FGFR2, 0%; with FGFR3, 24%; in the assay with FGFR4, 0%; in the assay on FGR, 46%; with FLT1, 28%. The “%Inh” value in the assay on FLT3-autoinhibited came to 31%; with FLT3 it was 40%; in the assay on FLT4, 4%; in the assay on FRK it was 36%; in the assay on FYN it was 15%; in the assay with GAK, 2%. For the same molecule, the “%Inh” value in the assay with GCN2(Kin.Dom.2,S808G) was 0%; in the assay on GRK1, 15%; in the assay on GRK2 it was 16%; in the assay with GRK3 it was 0%; in the assay with GRK4 it was 10%; in the assay on GRK7, 0%. For the same molecule, the “%Inh” value with GSK3A came to 68%; in the assay with GSK3B it was 36%.
